Screens: PubChem, National Center for Advancing Translational Sciences (NCATS)
HT1080 IDH1KD tx: HT-1080 IDH1 knockdown cell toxicity (counter line); hit rate 2% among 360,000; AID 686971; HT-1080 IDH1 knockdown viability, ATP luminescence, 48 h; Potency, µM (titrated, usually from 46.1 µM), inactives show at the top dose activity, negative = toxicity, hits mostly cytotoxic;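 also: potency is read from the fitted curve at half-maximal effect; 0% = DMSO wells and -100% = cell-free medium wells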
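Assay cells: HT-1080 with IDH1 knockdown, 750 per well, RPMI/5% FBS. Exposure: 48 h at 37 °C following 2 h pre-incubation. Read: CellTiter-Glo luminescence; fitted concentration-response, curve class assigned.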
TDP1 cell noCPT: qHTS for Inhibitors of human tyrosyl-DNA phosphodiesterase 1 (TDP1): qHTS in cells in absence of CPT | Potency, µM (doses to about 46.2 µM), inactives show top-dose activity change, negative = growth inhibition, actives largely listed as inhibitors | hit rate 15% among 420,000 | DT40 Tdp1-/- hTDP1 cells, no CPT, ATP luminescence, 48 h | AID 686978, 2013; also: potency is read from the fitted curve at half-maximal effect; nearly all actives have a fitted effect of over 55% in size
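Seeded 400 DT40-hTDP1 cells/well (vehicle DMSO, no 20 nM CPT); pinned compounds; ≥48 hr at 37 °C; CellTiter-Glo luminescence as viability measure.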
DT40 TDP1 CPT: growth inhibition of DT40 Tdp1-/-;hTDP1 cells with camptothecin (screen for TDP1 inhibitors). chicken DT40 Tdp1-/-;hTDP1 cells + 20 nM CPT, ATP luminescence, 48 h. Potency, µM (top dose mostly 46.2 µM), without a hit: top-dose activity change, negative = growth inhibition, hits mostly inhibitors. hit rate 12% among 420,000. AID 686979; also: potency is read from the fitted curve at half-maximal effect; nearly all actives have a fitted effect of over 55% in size
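Chicken DT40 Tdp1-/- cells stably complemented with human TDP1 were seeded at 400 cells/well in medium containing 20 nM camptothecin, exposed to pin-transferred compounds, and grown at 37 °C for at least 48 hr. Viability was read as ATP luminescence.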
HT1080-NT tox: kills 2HG-producing HT-1080-NT fibrosarcoma cells | AID 686970 | HT-1080-NT fibrosarcoma viability, CellTiter-Glo ATP luminescence, 48 h | hit rate 1.6% among 360,000 | Potency, µM (doses to about 46.1 µM), without a hit: at the top dose activity, negative = less viability, usual class: cytotoxic;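 also: NT is the 2HG producing partner of a matched IDH1 knockdown line; potency is read from the fitted curve at half-maximal effect; 0% = DMSO-treated cells and -100% = media-only wells without cells; nearly all actives have a fitted effect of over 55% in size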
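Fibrosarcoma NT cells, 750 per well in 5% FBS RPMI, were exposed to compound for 48 hours. Viability: CellTiter-Glo luminescence.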
IL-1B inflam inh: blocks inflammasome-driven IL-1 beta release; THP-1 LPS/ATP IL-1B secretion, AlphaLISA, 16 h; active compounds read low; hit rate 4.7% among 360,000; activity change, % at 57.5 µM; in the data active = activity change below about -50%; inconclusive = mostly about -30% to -49%
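Secreted IL-1B measured by AlphaLISA bead assay after 16 h compound exposure of THP-1 cells; compounds (final up to 57.5 uM) added 1 h before LPS (250 ng/mL) and ATP (1.25 mM) stimulation; lower signal means less secretion.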
12-LOX inh: blocks human arachidonate 12S-lipoxygenase; Potency, µM (series often up to 108 µM), for the others: at the top dose activity change, negative = inhibition, actives largely listed as inhibitors; purified 12hLO, xylenol orange hydroperoxide absorbance; hit rate 1.1% among 580,000; also: potency is read from the fitted curve at half-maximal effect
Target sequence (P18054 whole entry, looked up): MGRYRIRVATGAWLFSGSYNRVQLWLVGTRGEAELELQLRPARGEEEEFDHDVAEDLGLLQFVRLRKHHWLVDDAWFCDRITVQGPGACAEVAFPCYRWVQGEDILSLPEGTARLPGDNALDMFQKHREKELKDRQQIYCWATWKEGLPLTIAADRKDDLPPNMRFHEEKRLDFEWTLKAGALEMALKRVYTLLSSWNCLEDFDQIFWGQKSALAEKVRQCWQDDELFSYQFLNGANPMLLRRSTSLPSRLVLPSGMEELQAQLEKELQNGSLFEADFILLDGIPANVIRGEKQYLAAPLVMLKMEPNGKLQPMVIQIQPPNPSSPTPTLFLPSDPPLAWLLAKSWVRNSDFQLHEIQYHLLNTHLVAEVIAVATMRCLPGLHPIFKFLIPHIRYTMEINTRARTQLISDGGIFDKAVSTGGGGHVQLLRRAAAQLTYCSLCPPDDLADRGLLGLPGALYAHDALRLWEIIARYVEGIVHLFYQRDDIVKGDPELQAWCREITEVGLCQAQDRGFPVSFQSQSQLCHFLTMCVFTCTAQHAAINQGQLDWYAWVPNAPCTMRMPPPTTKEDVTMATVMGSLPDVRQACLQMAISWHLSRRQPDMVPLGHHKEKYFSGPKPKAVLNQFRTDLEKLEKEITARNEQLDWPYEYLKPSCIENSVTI
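Purified human 12hLO at 150 nM in 25 mM Hepes, 0.01% Triton X-100, pH 7.0, preincubated 15 min at room temperature with compound. Reaction started with 40 uM arachidonic acid, 30 min at room temperature. Hydroperoxide measured by Fe-xylenol orange, 573/405 nm absorbance ratio.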
Active calls of the source: *; ? = inconclusive; · = no result shown; [ ] = another dose, or the depositor's remark. The sample as a whole holds a higher share of hits than the screen did. Unless noted, calls follow the shape of the dose curve; as a rule, active = well fitted curve in the direction sought with a large enough effect; inconclusive = small, poorly fitted or top-dose-only effect, or another doubt; inactive = no such curve, though single readings can be large; an effect the other way counts as inactive or inconclusive. Unless noted, % is scaled to controls: 0 for no effect and ±100 for the full control effect.

SMILES	HT1080 IDH1KD tx	TDP1 cell noCPT	DT40 TDP1 CPT	HT1080-NT tox	IL-1B inflam inh	12-LOX inh
CCN(Cc1cc2cccc(C)c2[nH]c1=O)C(=O)c1ccccc1OC	-2%	23µM*	?	-3%	-3	5%
Cc1ccsc1C(=O)N1CCCC1(C)C(=O)NCC(C)C (centres undefined)	12%	-12%	-9%	1%	4	5%
N#Cc1cccc(Cn2cc(C(F)(F)F)ccc2=O)c1	4%	-1%	9%	1%	25	147%
COc1cccc(-c2ncc3ccccc3c2COC(=O)N2CCOCC2)c1	6%	?	?	-4%	-21	4%
COC(=O)c1cccc(NC(=S)NCc2ccc(Cl)cc2)c1	-2%	?	?	-6%	17	?
O=C1C(=O)N(Cc2ccc(Cl)c(Cl)c2)c2ccccc21	·	1.9µM*	2.7µM*	·	·	?
COc1ccc(Cc2cc(NCc3ccccc3)c3ncn(C(C)C)c3c2)cc1	-22%	21µM*	?	?	-15	-17%
COC(=O)c1cccc(C#CC(NP(=O)(c2ccccc2)c2ccccc2)c2ccccc2)c1 (centres undefined)	-28%	?	26µM*	-19%	-64*	?
Cc1ccc(NC(=O)/C=C/C(=O)O)c([N+](=O)[O-])c1	3%	0%	-9%	1%	13	-21%
CCc1cccc(NC(=S)N(CCOC)C(C)c2ccco2)c1 (centres undefined)	-6%	?	?	-2%	11	-2%
COc1ccc2cc(CCC(C)=O)ccc2c1	0%	9%	11%	-12%	-1	8%
O=C(COc1coc(CN2CCN(c3ccc(F)cc3)CC2)cc1=O)NC1CCCCC1	-11%	7.3µM*	?	-1%	0	-11%
Cc1cc(=O)[nH]c(N=N/C(=N/Nc2ccccc2C)c2ccccc2)n1	?	5.2µM*	4.6µM*	?	161	3%
CCn1c(SCC(=O)c2ccc[nH]2)nnc1-c1ccncc1	·	·	·	·	·	-1%
O=c1ccc2ccc(O)cc2o1	?	-30%	-20%	0%	44	9%
O=C1c2ccccc2-c2cc(Br)ccc2NC1O (centres undefined)	-14%	?	-20%	0%	1	-24%
CC(=O)c1c(C)[nH]c(C(=O)Cn2cnc3ccccc3c2=O)c1C	·	·	·	·	·	-24%
CCOc1ccc(S(=O)(=O)N(C)c2ccc(OCC(=O)NCCc3ccc(OC)cc3)cc2)cc1	15%	23µM*	21µM*	2%	2	0%
Cc1cc(C)c(NC(=O)CNC(=O)c2cc(C3CC3)nc3c2cnn3C(C)C)c(C)c1	-10%	18µM*	?	0%	-21	-23%
CSc1cccc(NC(=O)CN(c2ccccc2)S(=O)(=O)N(C)C)c1	?	29µM*	26µM*	-4%	13	?
CCCC(O)(CCC)C(=O)NN1CCCCC1	4%	?	23µM*	24%	20	-9%
O=C1NC2=C(CCc3ccccc32)C(c2ccccc2)N1 (centres undefined)	2%	0%	-1%	9%	17	?
Cc1cccc(C(=O)NNC(=O)c2ccccc2O)c1	?	21µM*	?	-27%	32	0%
Cc1ccc(NS(=O)(=O)c2ccc(C(=O)NCc3ccc(S(N)(=O)=O)cc3)cc2)cc1	3%	?	?	0%	-9	?
C[C@H](O)[C@@H]1CN2CCc3c([nH]c4ccccc34)[C@@H]2C[C@@H]1N(C)C(=O)Nc1ccc(F)cc1	-9%	?	?	-15%	-14	-12%
COc1ccc(NC(=O)COc2ccc(N(C)S(=O)(=O)c3ccc(Cl)cc3)cc2)cc1	-9%	?	-11%	-6%	-52*	366%
O=C(CC1C(=O)NCCN1C(=O)Nc1ccc(F)cc1F)Nc1cc(Cl)ccc1Cl (centres undefined)	-25%	-4%	11%	-17%	·	0%
O=C(c1c(F)c(F)c(F)c(F)c1F)N1CCN(c2cccc(C(F)(F)F)c2)CC1	?	18µM*	?	?	-4	0%
